USP2a inhib = inhibitors of human ubiquitin-specific protease USP2a; AID 927; USP2a enzymatic assay, qHTS inhibition; 0.1% of 60,000 active; Potency, µM (top dose mostly 38.3 µM), for inactives: at the highest dose activity change, negative = inhibition, usual class: inhibitors; O75604; also: potency is read from the fitted curve at half-maximal effect; nearly all actives have a fitted effect of over 60% in size
Target sequence (O75604 whole entry, looked up): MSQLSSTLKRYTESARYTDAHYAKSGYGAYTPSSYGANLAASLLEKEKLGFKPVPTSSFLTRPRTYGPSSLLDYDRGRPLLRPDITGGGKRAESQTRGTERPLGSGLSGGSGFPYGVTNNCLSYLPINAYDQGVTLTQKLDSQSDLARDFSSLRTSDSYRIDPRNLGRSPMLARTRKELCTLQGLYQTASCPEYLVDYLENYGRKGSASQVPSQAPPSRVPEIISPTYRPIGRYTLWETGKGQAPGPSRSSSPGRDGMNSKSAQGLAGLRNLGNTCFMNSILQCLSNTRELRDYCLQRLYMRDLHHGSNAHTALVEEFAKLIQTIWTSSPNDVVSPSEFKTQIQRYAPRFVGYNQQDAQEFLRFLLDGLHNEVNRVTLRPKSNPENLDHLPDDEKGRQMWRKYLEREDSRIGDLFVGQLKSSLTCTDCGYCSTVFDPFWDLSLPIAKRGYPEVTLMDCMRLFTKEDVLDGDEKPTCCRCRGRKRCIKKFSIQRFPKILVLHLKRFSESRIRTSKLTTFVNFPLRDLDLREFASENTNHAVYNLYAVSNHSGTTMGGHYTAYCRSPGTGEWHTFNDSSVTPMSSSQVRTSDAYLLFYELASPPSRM
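USP2 core (20nM final) preincubated 30 min RT with compound, then Ub-PLA2 20nM and NBD C6-HPC 20uM final added; buffer 20mM Tris-HCl pH 8.0, 2mM CaCl2. Fluorescence Ex 460/Em 535 read at 0 and 2.5 h; normalized to NEM.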
Ub-GFP proteasome = ubiquitin-GFP accumulation via proteasome inhibition; Ubiquitin-GFP reporter cells, proteasome inhibition, GFP fluorescence; response scale: untreated = 0%, 10 µM MG-132 = 100%; Potency, µM (series often up to 45.9 µM), for inactives: at the highest dose activation (GFP accumulation), usual class: activators; 67,000 tested, under 10 active; active = well fitted activation curve with a large enough effect, not every such curve was filed as active; inconclusive = small, poorly fitted or top-dose-only effect, or another doubt; inactive = no such curve, though single readings can be large or run the other way; also: potency is read from the fitted curve at half-maximal effect
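U2OS Ub(G76V)-GFP reporter; O/N plating, 0.5% FBS; cpd 46 uM–2.9 nM, 4 h, 37 °C; GFP+ cell count, 488/515 nm; norm. to basal vs 10 uM MG-132; CRC fit.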
GBA activity = alters purified human glucocerebrosidase activity; purified enzyme, resorufin glucoside fluorescence (screen aimed at inhibitors), 20 min; P04062; 1.1% of 48,000 active; Potency, µM; in the data active = potency below about 15 µM; inconclusive = mostly about 16 µM to 33 µM;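 also: potency is read from the fitted curve at half-maximal effect; the screen sought inhibitors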
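Wild-type enzyme at 0.2 nM final in 50mM citric acid/KH2PO4, 10mM sodium taurocholate, 0.01% tween-20, pH 5.9, with resorufin beta-D-glucopyranoside at 30 uM final. Compounds titrated, 20 min at RT, red fluorescence read; AC50 from titration.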
HBB splicing = hemoglobin beta splicing modulation; HBB splicing reporter cell assay, activation; EGFP reporter with mutant IVS2-654 intron; response scale: normalised to 500 nM splice-correcting PNA; Potency, µM (top dose mostly 46.1 µM), for inactives: top-dose activation, actives largely listed as activators; 0.06% of 65,000 active; also: potency is read from the fitted curve at half-maximal effect; 0% is about no effect
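HeLa cells stably expressing EGFP interrupted by mutant beta-globin intron 2 (IVS2-654), 500/well in 2% FCS. Treated with compound for 2 days at 37C. Splicing correction scored as total well GFP intensity (488 nm excitation, 500-520 nm emission); 500 nM antisense PNA served as control.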
Epigenetic mod = derepresses silenced GFP locus in mouse C127i cells | Potency, µM (highest dose often 46.1 µM), without a hit: at the highest dose GFP derepression (activation) | 0.09% of 68,000 active | mouse C127i GFP locus derepression, cytometry, 30 h | AID 597; also: % of control where 0% means no effect
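Locus derepression in mouse mammary C127i cells whose integrated CMV-GFP reporter is normally silent; GFP expression after 30 h compound treatment was quantified by counting fluorescent cells.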
Active calls of the source: *; i = inactive; ? = inconclusive; · = not tested or not shown; ! = not active in a repeat; [ ] = remark or other dose. Shown is part of a subset that was picked to be rich in hits. Unless noted, calls follow the shape of the dose curve; as a rule, active = well fitted curve in the direction sought with a large enough effect; inconclusive = small, poorly fitted or top-dose-only effect, or another doubt; inactive = no such curve, though single readings can be large; an effect the other way counts as inactive or inconclusive.

SMILES	USP2a inhib	Ub-GFP proteasome	GBA activity	HBB splicing	Epigenetic mod
N[C@H](Cc1ccc(F)cc1)C(=O)O	-9%	8%	·	2%	1%
COc1ccccc1Nc1nc(N)nc(CN2CCN(c3ccccc3F)CC2)n1	31%	2%	2.4*	-2%[57.5 µM]	0%
c1ccc(C2=Nn3c(nnc3-c3cc(-c4ccccc4)n[nH]3)SC2)cc1	25%	·	8.5*	2%[0.369 µM]	2%
CC1=CC(=O)c2ccccc2C1=O	?	-6%[20.5 µM]	·	13µM*	0%[20.6 µM]
COc1ccccc1OCc1ccc(C(=O)Nc2ccncc2)o1	12%	-4%	13*	0%	2%
Cc1cccc(N(C)S(=O)(=O)c2ccc3[nH]c(=O)c(=O)[nH]c3c2)c1	8%	-1%	11*	-1%	-1%
CCOc1ccccc1C(=O)Nc1cc(Cl)ccc1O	13µM*	-2%	·	-1%	1%
COc1ccc(N2CCN(Cc3cc(=O)oc4ccc(Cl)cc34)CC2)cc1	13%	3%	>77	-3%	10%
COc1ccc(C2C(C#N)=C(SC)NC3=C2C(=O)CC(C)(C)C3)cc1 (configuration not stated)	·	·	·	·	-6%[20.6 µM]
Cc1ccc(S(=O)(=O)N2CCCCC2)cc1C(=O)c1nccn1C	-2%	-3%	10*	0%	-1%
COc1cccc(Cn2c(=O)c(-c3cccs3)nc3cnc(Nc4cccc(OC)c4)nc32)c1	158%	7%	·	10µM*	0%[9.22 µM]
Cc1noc(/C=C/N(C)C)c1S(=O)(=O)N1CCCC(C(=O)NCc2ccc(F)cc2)C1 (configuration not stated)	·	-6%	·	1%	0%
Cc1ccc(NC(=O)c2ccc(NS(=O)(=O)c3c(C)noc3C)cc2)cc1C	7%	1%	11*	0%	2%
COc1nc(-c2ccc(C)cc2)ccc1-c1noc(-c2cccnc2)n1	13%	2%	12*	-2%	7%
CCN(CC)c1ccc2c(Cl)c(Br)c(=O)oc2c1	?	?	·	·	10µM*
O=C(N/N=C1/C[C@@H](O)[C@@H](O)[C@@H]2[C@@H]3C(=O)N(C[C@@H]4CCCO4)C(=O)[C@H]3CC[C@@H]12)OCc1ccccc1	·	·	·	-2%[9.22 µM]	·
CS(=O)(=O)NC1CCN(Cc2ccccc2)CC1	8%	-6%	>77	0%	8%
CC1(C)N=C(N)N=C(N)N1c1cccc(OCc2cccc([N+](=O)[O-])c2)c1	·	0%[9.17 µM]	·	2%[9.22 µM]	0%[9.22 µM]
CC(=O)Nc1ccc(C2C(C)CCC3C(=O)N4C(CCC(C)[C@@H]4c4ccc(NC(C)=O)cc4)C(=O)N32)cc1 (some centres not stated)	·	·	·	0%[9.22 µM]	·
C=CC[C@@H]1C=C[C@@H](O/N=C\C[C@@H]2C=C[C@H](OC(C)=O)[C@H](COC(C)=O)O2)[C@@H](CO)O1	·	·	·	0%[9.22 µM]	·
CCn1c(C)nc2cc(C(=O)OCCC(F)(F)F)ccc21	0%	2%	11*	-2%	-2%
COc1ccc(C2C(C#N)=C(N)N3C(=C2C#N)Sc2ccccc23)cc1 (configuration not stated)	12%	15%	·	28%	13µM*
CO/N=C\[C@@H](NS(=O)(=O)c1ccc(C)cc1)[C@H](C)/C=C\CC(=O)OC	·	·	·	1%[9.22 µM]	·
O=c1c(-c2cc(F)cc(F)c2)nc2cncnc2n1Cc1ccc(F)cc1	69%	0%	·	0%	-3%[9.22 µM]
Oc1ccccc1C1=Nc2nc3ccccc3n2C(c2ccccc2)C1 (configuration not stated)	41%	11%	15*	1%[1.84 µM]	-2%
SMILES	USP2a inhib	Ub-GFP proteasome	GBA activity	HBB splicing	Epigenetic mod
NC(Cc1cnc[nH]1)C(=O)Nc1ccc2ccccc2c1 (configuration not stated)	-4%	·	·	·	·
CN1CCCN(C(=O)c2cc(=O)[nH]c3ccccc23)c2nc3ccccc3nc21	-1%	3%	>77	-4%	2%
COCc1nnc(NC(=O)c2sc3ccccc3c2Cl)s1	-10%	6%	>77	-1%	-2%
Cc1cccc(Nc2nc(N)nc(CN3CCN(c4ccccc4)CC3)n2)c1	41%	39%	4.3*	0%[1.84 µM]	-4%
CCOc1cccc2cc(-c3nnc(NCc4ccco4)s3)c(=O)oc12	29%	-2%	>77	0%	0%
CC/C=C\CC[C@H](OC(=O)c1ccc(Br)cc1)C1=CCCCC1=O	·	·	·	1%[9.22 µM]	·
COc1ccccc1OCc1ccc(C(=O)NC(C)(C)C)o1	0%	-4%	>77	-1%	8%
Cc1noc(C)c1S(=O)(=O)Nc1ccc(C(=O)NCCc2ccccc2)cc1	4%	-5%	1.6*	2%	3%
Cc1ccccc1N1C(=O)c2cccc3c(N(C)CCO)ccc(c23)C1=O	20%	12%	·	20µM*	-2%
COc1cccc(-c2nc(NC3CC3)c3ccccc3n2)c1	52%	-4%	·	-2%	-3%[9.22 µM]
N#CCSc1nc2c(sc(=S)n2Cc2ccco2)c(=O)n1-c1ccc(F)cc1	30%	·	6*	0%[0.369 µM]	0%
CCSc1nnc(NC(=O)c2cc(C)oc2C)s1	7%	10%	11*	0%	-5%
CC(C)=CCC/C(C)=C/CO/N=C1/C[C@@H](O)[C@@H](O)[C@@H]2[C@@H]3C(=O)N(Cc4ccc5c(c4)OCO5)C(=O)[C@H]3CC[C@H]12	·	·	·	1%[9.22 µM]	·
CO[C@H]1COC(=O)[C@H](C)NC(=O)[C@@H](C)COC(=O)[C@H]2CCCN2C(=O)C/C=C\[C@H]1C	·	·	·	1%[9.22 µM]	·
O=C=Nc1ccc(Cc2ccc(N=C=O)cc2)cc1	·	·	·	1%	·
O=C(Nc1ccc(Br)c2cccnc12)c1ccc(Cn2cc(Cl)cn2)o1	29%	-1%	9.2*	0%	4%
CC(=O)N[C@H]1[C@@H](O[C@@H](C)C(=O)O)[C@H](O)[C@H](CO)O[C@@H]1O	8%[17.1 µM]	0%[20.5 µM]	·	0%[20.6 µM]	-2%[20.6 µM]
N#Cc1ccc(-c2nnnn2-c2ccc3c(c2)OCO3)cc1	35%	-8%	15*	·	-2%
O=c1oc2c3c4c(cc2cc1-c1nc2ccccc2[nH]1)CCCN4CCC3	78%	13%	·	0.79µM*	1%
Cc1nn(CC(=O)Nc2ccccc2)c(=O)c2ccccc12	7%	-5%	>77	2%	1%
Nc1ccc(-c2nc3ccc(-c4nc5ccc(N)cc5[nH]4)cc3[nH]2)cc1	25µM*	·	·	·	·

Bioassay records (PubChem BioAssay)
